# mIDH1 inhibitor: inhibitors of human mutant IDH1 R132H. O75874. IDH1-R132H enzyme, NADPH consumption, diaphorase/resazurin fluorescence. Potency, µM (highest dose often 76.6 µM), for the others: at the top dose activity change, negative = inhibition, actives largely listed as inhibitors. hit rate 0.093% among 390,000. AID 602179; also: potency is read from the fitted curve at half-maximal effect; nearly all actives have a fitted effect of over 65% in size
#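 IDH1-R132H (0.5 ug/mL) preincubated 30 min with compound, then NADPH (0.016 mM) and alpha-KG (2 mM) added; 80 min at RT, pH 7.5. Remaining NADPH coupled via diaphorase/resazurin to fluorescence (540/590 nm); concentration-response curves normalized to no-enzyme control.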
# LDHA block: LDHA (human) enzyme inhibition; P00338; purified LDHA, NADH/diaphorase-resazurin fluorescence; hits give low values; activity change, % (values are at about 110 or 230 µM); hit rate 0.15% among 480,000; in the data active = activity change below about -30%; inconclusive = mostly about -25% to -30%;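 also: plate controls were DMSO wells for no effect and wells without enzyme for full effect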
#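 Enzyme activity of human lactate dehydrogenase 5 (2 nM; 0.06 mM NADH, 0.2 mM pyruvate, 5 min, RT) is measured via a resazurin/diaphorase fluorescence readout of residual NADH.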
# GLS inhibitor: glutaminase GLS (human) inhibition; O94925; GLS enzymatic activity, qHTS titration; Potency, µM (doses to about 45.5 µM), for inactives: at the top dose activity change, negative = inhibition, most hits filed as inhibitors; hit rate 0.21% among 410,000; AID 624170; also: potency is read from the fitted curve at half-maximal effect
# Target sequence (O94925 whole entry, looked up): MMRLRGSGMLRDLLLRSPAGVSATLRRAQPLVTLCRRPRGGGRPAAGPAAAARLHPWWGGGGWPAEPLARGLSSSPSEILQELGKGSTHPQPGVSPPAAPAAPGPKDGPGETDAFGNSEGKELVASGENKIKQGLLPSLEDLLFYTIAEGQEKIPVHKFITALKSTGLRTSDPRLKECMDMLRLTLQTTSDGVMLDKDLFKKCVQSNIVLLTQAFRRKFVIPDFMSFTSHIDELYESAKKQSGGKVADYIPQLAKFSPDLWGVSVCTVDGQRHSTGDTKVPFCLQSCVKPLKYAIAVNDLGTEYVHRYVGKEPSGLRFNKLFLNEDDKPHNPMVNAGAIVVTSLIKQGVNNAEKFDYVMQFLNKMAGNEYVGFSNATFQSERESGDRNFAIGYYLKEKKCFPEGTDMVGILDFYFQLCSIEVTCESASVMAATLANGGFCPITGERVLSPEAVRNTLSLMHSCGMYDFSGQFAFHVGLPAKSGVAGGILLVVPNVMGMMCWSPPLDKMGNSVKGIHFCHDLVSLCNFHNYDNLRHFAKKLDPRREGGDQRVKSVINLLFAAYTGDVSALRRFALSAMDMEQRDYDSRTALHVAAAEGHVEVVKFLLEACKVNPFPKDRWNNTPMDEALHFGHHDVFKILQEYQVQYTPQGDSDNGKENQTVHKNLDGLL
#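 hKGA in 45 mM KH2PO4 (pH 8.2), 0.02% Tween-20 with compound, then 1mM L-Glutamine (stock as added) plus glutamate oxidase/HRP/Amplex red coupling mix. Fluorescence read initially and after 30 min at RT; signal change reflects glutamate formation.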
# rTrxR1 inhibitor: inhibitors of rat thioredoxin reductase 1; recombinant rTrxR1, NADPH fluorescence consumption, selenite substrate; O89049; Potency, µM (series often up to 114 µM), for inactives: top-dose activity change, negative = inhibition, usual class: inhibitors; hit rate 1% among 390,000; also: potency is read from the fitted curve at half-maximal effect; nearly all actives have a fitted effect of over 65% in size
#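 Rat TrxR1 (90 nM in the dispensed reagent) was pre-reduced with 400 uM NADPH for 5 min at room temperature, then incubated with compound for 15 min. After 400 uM selenite was added, NADPH fluorescence (Ex 340/Em 450 nm) was followed for 8 min.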
# PKM2 act: PKM2 (human) enzyme activation; P14618; purified PKM2, Kinase-Glo ATP luminescence, activation; response scale: 0% is enzyme alone, no compound; Potency, µM (series often up to 57.5 µM), for inactives: top-dose activation, hits mostly activators; hit rate 0.34% among 260,000; also: potency is read from the fitted curve at half-maximal effect; nearly all actives have a fitted effect of over 55% in size
#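 hPK-M2, >95% pure; 0.1 mM ADP / 0.5 mM PEP final; imidazole pH7.2 buffer w/ 7 mM MgCl2, 50 mM KCl; 1 h RT; Kinase-Glo lum. Intermediate enzyme activity for dual inhibitor/activator qHTS.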
# TrxR1 substrate: rat thioredoxin reductase 1 substrate activity; O89049; purified TrxR1 substrate turnover, NADPH consumption readout; Potency, µM (doses to about 114 µM), without a hit: top-dose activity change, negative = substrate turnover; hit rate 0.01% among 390,000; AID 588456; also: potency is read from the fitted curve at half-maximal effect; nearly all actives have a fitted effect of over 50% in size
#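 Rat TrxR1, dispensed at 90 nM, was prereduced with 400 uM NADPH (final) for 5 min at ~22 deg C, then incubated with compound 15 min before 400 uM selenite. A first-read NADPH fluorescence drop versus no-compound background flagged substrates.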
# Starred values were filed as active, the others as inactive; ? = inconclusive; . = no result given; ! = not active in a repeat; [ ] = remark or other dose. In the library only some 1.4% were active in any assay of this set; here they are far more common. Unless noted, calls follow the shape of the dose curve; as a rule, active = well fitted curve in the direction sought with a large enough effect; inconclusive = small, poorly fitted or top-dose-only effect, or another doubt; inactive = no such curve, though single readings can be large; an effect the other way counts as inactive or inconclusive. Unless noted, % is scaled to controls: 0 for no effect and ±100 for the full control effect.
SMILES,mIDH1 inhibitor,LDHA block,GLS inhibitor,rTrxR1 inhibitor,PKM2 act,TrxR1 substrate
CCOc1ccc(NC(=O)c2nc(S(=O)(=O)Cc3ccccc3)ncc2Cl)cc1,.,-5,.,2.2µM*,.,-3%
O=C(NC1CCCCC1)c1nn2c(C(F)(F)F)cc(-c3ccco3)nc2c1Br,7%,-13,9%,-21%[57.1 µM],6%,5%[57.1 µM]
Cc1cccc(NC(=O)Cn2c(C)cc3ccccc32)c1,.,-18,.,.,.,.
Cn1cc(C(=O)N2CCN(S(=O)(=O)c3cccc(Br)c3)CC2)c2ccccc21,.,-18,.,.,.,.
Cc1cccc(S(=O)(=O)Nc2nc3ccccc3nc2Nc2cccc(F)c2)c1,.,-1,.,.,.,.
O=C(CSc1ccc2nnc(-c3ccccc3)n2n1)NCc1ccco1,-6%,-1,-5%,?,9%,-1%
Cc1cc(C)cc(NC(=O)CSc2nc3c(cnn3-c3ccc(F)cc3)c(=O)[nH]2)c1,-27%,-7,0%,43%,.,6%
Cc1ccc(C(=O)/C=C/C(=O)O)cc1,2%,-6,1%,2.8µM*,5%,-4%
Cc1ccc(-n2nnc(C(=O)Nc3nccs3)c2C)cc1C,.,13,.,.,.,.
COc1ccc(OC)c(NC(=O)c2c(NCc3ccc(C)o3)sc3c2CCCCC3)c1,-10%,11,-25%,14µM*,.,3%[57.1 µM]
COCCOC(=O)N1CCN(/[N+]([O-])=N/Oc2ccc([N+](=O)[O-])cc2[N+](=O)[O-])CC1,.,7,.,8.9µM*,.,-5%[0.457 µM]
O=C(Nc1ccc(-c2nc3ncccc3o2)cc1)c1ccco1,-2%,1,?,40µM*,1%,29%
Cc1cc(S(=O)(=O)NCC(c2ccco2)S(=O)(=O)c2cccs2)ccc1F (stereo not given),-5%,-11,-8%,0.35µM*,.,-2%[57.1 µM]
C[n+]1cc2c3c(ccc2c2ccc4cc5c(cc4c21)OCO5)OCO3,.,20,3.2µM*,?,.,33%[57.1 µM]
CCC1=C[C@@H]2CN(C1)Cc1c([nH]c3ccccc13)[C@@](C(=O)OC)(c1cc3c(cc1OC)N(C)[C@H]1[C@@](O)(C(=O)OC)[C@H](OC(C)=O)[C@]4(CC)C=CCN5CC[C@]31[C@@H]54)C2,.,0,.,28µM*,.,4%
COC1=C/C(=C/c2c(O)c(C#N)c3ccccn23)C=CC1=O,-8%,9,-14%,13µM*,-2%,-7%
Cc1ccc(C(=O)/C=C/N2CCCCC2)cc1,.,-3,.,.,.,.
Cn1c(N)c(C(=O)CCl)c(=O)n(Cc2ccccc2)c1=O,-3%,-1,-8%,13µM*,?,10%[57.1 µM]
COc1ccc(C2C(C#N)=C(N)Oc3cc(O)ccc32)cc1C (stereo not given),8%,0,8%,16µM*,0%,-1%
Cc1ccc(S(=O)(=O)CC(=O)Nc2cc(C(C)C)no2)cc1,.,-1,.,.,.,.
CC1CCCCC1NC(=O)C1CCC1 (stereo not given),.,-4,.,.,.,.
O=C(CC(c1ccccc1)c1ccccc1)Oc1cc(Cl)ccc1Cl,.,0,.,.,.,.
O=S(=O)(c1cccc(Br)c1)N1CCN(S(=O)(=O)c2ccc3c(c2)OCCO3)CC1,.,-4,-16%,29%[57.1 µM],.,4%[57.1 µM]
Cc1cc(C=C(C#N)C#N)c(C)n1-c1ccncc1,.,9,.,.,.,.
O=[N+]([O-])c1cc(S(=O)(=O)N2CCCC2)ccc1O,3%,-7,5%,11%[57.1 µM],-9%,-10%
SMILES,mIDH1 inhibitor,LDHA block,GLS inhibitor,rTrxR1 inhibitor,PKM2 act,TrxR1 substrate
Nc1ccc(C(=O)NNC(=O)C2COc3ccccc3O2)cc1[N+](=O)[O-] (stereo not given),-3%,2,-2%,-6%[57.1 µM],.,2%[57.1 µM]
Cc1nc([N+](=O)[O-])c(Br)n1CC(=O)c1ccc(F)cc1,0%,-2,-9%,2.5µM*,0%,6%
CCOC(=O)COc1ccc(Br)cc1/C=C\c1[nH]c(=O)[nH]c(=O)c1[N+](=O)[O-],?,-7,-9%,45µM*,-3%,-9%
O=c1c2c([N+](=O)[O-])cc([N+](=O)[O-])cc2sn1-c1ccc(Br)cc1,0%,-2,11µM*,-28%,-62%,-19%
Oc1ccc(Nc2nc(-c3cccnc3)cs2)cc1,20%,-10,5µM*,9%[57.1 µM],?,3%[57.1 µM]
Cc1nnnn1/C(=C\c1ccccc1)C(=O)OCC(=O)NC1CCCCC1,1%,0,4%,?,.,-3%
Cc1ccc(C)c(S(=O)(=O)NCCc2ccc(Cl)cc2)c1,.,17,.,.,.,.
CCOC(=O)c1cc(=O)n2nc(-c3ccccc3F)nc2s1,-6%,0,6%,11µM*,5%,1%[57.1 µM]
Cc1ccc(S(=O)(=O)N2CCN(c3cnn(-c4ccccc4)c(=O)c3Cl)CC2)cc1,11%,11,-2%,-10%,1%,-9%
Cc1ccc(-c2ccc(CCC(=O)O)o2)cc1,4%,-5,3%,22µM*,20%,11%
C=C1C(=O)[C@@]23[C@H](O)C[C@@H]4C(C)(C)CC[C@H](O)[C@@]4(C)[C@@H]2CC[C@@H]1[C@H]3O,-1%[38.3 µM],-4,0%,14µM*,-2%,3%
CC1(C)CC(=O)C2=C(C1)OC(N)=C(C#N)C21CCC2(CC1)OCCO2,-1%,3,5%,8.9µM*,3%,15%
COCCCNC(=O)Cc1c(C)c2c(O)cc(C)cc2oc1=O,.,3,.,.,.,.
COc1ccc(C(=O)c2sc(Nc3ccccc3)c(C(N)=O)c2N)cc1,.,-1,.,.,.,.
Nc1c2c(nc3ccn(-c4ccccc4)c(=O)c13)CCCCC2,2%,-4,0%,-1%,-1%,8%
CCc1ccc(/C=C2\Oc3cc(OS(=O)(=O)c4ccc(OC)cc4)ccc3C2=O)cc1,.,11,.,.,.,.
O=C(NCCC1CCCO1)c1cc(-c2ccccc2)nc2ccccc12 (stereo not given),.,7,.,.,.,.
Cc1cccc(C(=O)OCC(=O)Nc2ccccc2N2CCCC2=O)c1O,.,4,.,.,.,.
Cc1nc(SCC(=O)NCc2ccco2)c2c3c(sc2n1)CCCC3,-4%,-4,7%,?,-2%,-6%
C=C1C=CS(=O)(=O)N(Cc2ccccc2)C1,.,.,.,35µM*,.,8%
COCCn1cnnc1SCc1cccc(C(F)(F)F)c1,.,-1,.,.,.,.
CC(=O)OC/C=C(C)/C=C/C=C(C)/C=C/C1=C(C)CCCC1(C)C,.,.,-6%,.,.,.

# Screening data as filed in PubChem.
